Results as given in PubChem BioAssay (NCI).
The panel holds about 79,000 compounds, 15% with a hit somewhere; the sample as a whole holds those more often. Active and inactive are the calls of the source. No stated cut-off is given here; in the data, active means growth inhibition above about 70%; inactive means the rest.

How the values were obtained:
[1] = NCI Yeast Anticancer Drug Screen. Data for the mlh1 strain (AID 171);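 further: 0% = growth of vehicle-treated control cultures of the same strain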; conditions: S. cerevisiae mlh1 strain growth inhibition, stronger effect = higher value
Summary of the method: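 Steps: expose the defined-mutant yeast strain to compound; expose a parallel culture to vehicle; measure growth; express compound effect as inhibition relative to the vehicle culture.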

[2] = NCI Yeast Anticancer Drug Screen. Data for the sgs1 strain (AID 173);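 further: 0% = growth of vehicle-only control cultures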; conditions: S. cerevisiae sgs1 mutant, stronger effect = higher value
Summary of the method: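 Treat defined-mutant yeast with compound; measure growth; calculate inhibition relative to vehicle-treated cells.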

[3] = NCI Yeast Anticancer Drug Screen. Data for the mlh1 rad18 strain (AID 175); conditions: S. cerevisiae mlh1 rad18 strain growth inhibition, stronger effect = higher value
Summary of the method: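 Test agents were incubated with a yeast strain of defined genotype (DNA damage repair defect). Inhibition of growth was derived by comparison with vehicle-exposed cultures.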

[4] = NCI Yeast Anticancer Drug Screen. Data for the rad18 strain (AID 177); conditions: S. cerevisiae rad18 mutant growth inhibition, stronger effect = higher value
Summary of the method: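 A genetically defined yeast mutant impaired in DNA damage repair was treated with test compounds, then its growth was measured against cultures receiving vehicle alone.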

[5] = NCI Yeast Anticancer Drug Screen. Data for the rad52 strain (AID 147);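 further: 0% = growth of vehicle-treated control cultures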; conditions: S. cerevisiae rad52 mutant growth inhibition, stronger effect = higher value
Summary of the method: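 Screen used a yeast mutant impaired in DNA repair. After compound exposure, growth was measured. Values reflect inhibition compared with vehicle-treated cells.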

[6] = NCI Yeast Anticancer Drug Screen. Data for the rad50EPP+ strain (AID 151);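 further: 0% = growth of vehicle-treated control cultures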; conditions: S. cerevisiae rad50 mutant strain, stronger effect = higher value
Summary of the method: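 Exposing the rad50EPP+ strain to each compound, growth was compared with vehicle-only cultures to give inhibition.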

[7] = NCI Yeast Anticancer Drug Screen. Data for the mgt1 strain (AID 153); conditions: S. cerevisiae mgt1 mutant growth inhibition, stronger effect = higher value
Summary of the method: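 Genetically defined yeast (mgt1) treated with compound; inhibition of growth expressed against vehicle-treated controls.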

[8] = NCI Yeast Anticancer Drug Screen. Data for the rad50 strain (AID 155);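 further: 0% = growth of vehicle-only cultures of the same strain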; conditions: S. cerevisiae rad50 strain growth inhibition, stronger effect = higher value
Summary of the method: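 Yeast carrying a defined DNA repair defect were exposed to test compounds, and growth was compared with vehicle-treated controls to give percent inhibition.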

[9] = NCI Yeast Anticancer Drug Screen. Data for the mec2-1 strain (AID 157); conditions: S. cerevisiae mec2-1 strain, stronger effect = higher value
Summary of the method: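 Readout is yeast growth inhibition, normalised to vehicle-treated controls, in the mec2-1 strain exposed to compound.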

[10] = NCI Yeast Anticancer Drug Screen. Data for the rad14 strain (AID 159);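 further: 0% = growth of vehicle-treated control cultures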; conditions: S. cerevisiae rad14 strain growth inhibition, stronger effect = higher value
Summary of the method: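 Yeast cells carrying a defined DNA-repair defect were exposed to compounds, and growth inhibition was calculated relative to vehicle-treated control cultures.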

[11] = NCI Yeast Anticancer Drug Screen. Data for the sgs1 mgt1 strain (AID 161);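 further: 0% = growth of cultures given vehicle only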; conditions: S. cerevisiae sgs1 mgt1 strain, stronger effect = higher value
Summary of the method: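 Compounds are added to genetically altered yeast, and growth is compared with cultures given vehicle alone to give percent inhibition.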

[12] = NCI Yeast Anticancer Drug Screen. Data for the CLN2oe strain (AID 163);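 further: 0% = growth of vehicle-only control cultures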; conditions: S. cerevisiae CLN2oe strain, stronger effect = higher value
Summary of the method: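 Values reflect how much compound exposure reduced yeast growth, referenced to vehicle-exposed cells. Assay organism is a strain with a defined genetic change affecting cell-cycle control.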

[13] = NCI Yeast Anticancer Drug Screen. Data for the cln2 rad14 strain (AID 165);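 further: 0% = growth equal to vehicle treated cultures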; conditions: S. cerevisiae cln2 rad14 strain, stronger effect = higher value
Summary of the method: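 Relative to vehicle controls, growth inhibition of compound-treated cln2 rad14 yeast was recorded.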

[14] = NCI Yeast Anticancer Drug Screen. Data for the bub3 strain (AID 167); conditions: S. cerevisiae bub3 mutant strain, stronger effect = higher value
Summary of the method: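 Compounds were applied to a genetically altered yeast strain carrying a cell-cycle control defect. Growth inhibition was scored against vehicle-treated controls.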

[15] = NCI Yeast Anticancer Drug Screen. Data for the wt2 strain (AID 169);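 further: 0% = growth of vehicle-treated yeast cultures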; conditions: S. cerevisiae wt2 strain growth inhibition, stronger effect = higher value
Summary of the method: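 Values express reduction in yeast growth under compound treatment, referenced to vehicle-treated cells.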

[16] = NCI Yeast Anticancer Drug Screen. Data for the wt1 strain (AID 149);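 further: 0% = growth of vehicle-treated wt1 cultures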; conditions: S. cerevisiae wt1 strain (SPY 50644) growth inhibition, stronger effect = higher value
Summary of the method: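 Yeast wt1 strain exposed to compounds; growth inhibition measured relative to vehicle-treated controls.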

[17] = at 5.0 µM (retest, dose inferred, filed as 0.5)
[18] = at 50.0 µM (retest, dose inferred, filed as 5.0)

Measured: growth inhibition

N#CC(C#N)=NNc1ccc(S(=O)(=O)O)cc1
inactive: [1]; at 1.2 µM 3% | [1]; at 3.7 µM 5% | [1]; at 11.0 µM 5% | [1]; at 33.0 µM 11% | [1]; at 100.0 µM 41% | [2]; at 1.2 µM -8% | [2]; at 3.7 µM -9% | [2]; at 11.0 µM -7% | [2]; at 33.0 µM 10% | [2]; at 100.0 µM 11% | [3]; [17] 63% | [3]; at 50.0 µM 20.6% | [4]; at 1.2 µM 2% | [4]; at 3.7 µM -6% | [4]; at 11.0 µM 5% | [4]; at 33.0 µM 1% | [4]; at 100.0 µM 2%
active: [3]; [18] 100%

CC(C)=NOC(=O)Nc1ccc(Cl)cc1
inactive: [5]; at 1.2 µM 1% | [5]; at 3.7 µM -7% | [5]; at 11.0 µM -8% | [5]; at 33.0 µM 15% | [5]; at 100.0 µM 66% | [6]; at 1.2 µM -32% | [6]; at 3.7 µM 18% | [6]; at 11.0 µM 23% | [7]; at 1.2 µM -41% | [7]; at 3.7 µM -60% | [7]; at 11.0 µM -56% | [7]; at 33.0 µM -11% | [8]; at 1.2 µM 2% | [8]; at 3.7 µM 11% | [8]; at 11.0 µM -3% | [8]; at 33.0 µM 28% | [8]; at 50.0 µM 58.2% | [8]; at 100.0 µM 67% | [9]; at 1.2 µM -40% | [9]; at 3.7 µM -26% | [9]; at 11.0 µM -24% | [9]; at 33.0 µM -7% | [9]; at 50.0 µM 29.9% | [9]; at 100.0 µM 47% | [10]; at 1.2 µM -48% | [10]; at 3.7 µM -50% | [10]; at 11.0 µM -30% | [10]; at 33.0 µM -25% | [10]; at 100.0 µM 45% | [11]; [17] 0% | [12]; at 1.2 µM -30% | [12]; at 3.7 µM -18% | [12]; at 11.0 µM -6% | [12]; at 33.0 µM 8% | [12]; at 100.0 µM 38% | [13]; at 50.0 µM 37.2% | [14]; at 1.2 µM -12% | [14]; at 3.7 µM -1% | [14]; [17] 28% | [14]; at 11.0 µM 0% | [14]; at 33.0 µM 8% | [14]; at 50.0 µM 47% | [14]; at 100.0 µM 64% | [15]; at 1.2 µM -34% | [15]; at 3.7 µM -25% | [15]; at 11.0 µM -21% | [15]; at 33.0 µM 5% | [1]; at 1.2 µM -25% | [1]; at 3.7 µM -17% | [1]; at 11.0 µM -22% | [1]; at 33.0 µM 21% | [3]; [17] 61% | [3]; at 50.0 µM 46.7% | [4]; at 1.2 µM -32% | [4]; at 3.7 µM -38% | [4]; at 11.0 µM -39% | [4]; at 33.0 µM 10%
active: [6]; at 33.0 µM 79% | [6]; at 100.0 µM 95% | [7]; at 100.0 µM 74% | [8]; [17] 87% | [8]; [18] 98% | [9]; [17] 76% | [9]; [18] 99% | [11]; [18] 92% | [11]; at 50.0 µM 72.8% | [13]; [17] 77% | [13]; [18] 90% | [14]; [18] 81% | [15]; at 100.0 µM 79% | [1]; at 100.0 µM 83% | [3]; [18] 99% | [4]; at 100.0 µM 72%

O=C(O)CCCC1CCCc2c1ccc1ccccc21 (centres undefined)
active: [16]; at 100.0 µM 99% | [6]; at 100.0 µM 81% | [7]; at 100.0 µM 99% | [8]; [18] 89% | [8]; at 50.0 µM 88% | [8]; at 100.0 µM 99% | [9]; [18] 95% | [9]; at 50.0 µM 83.6% | [9]; at 100.0 µM 99% | [10]; at 100.0 µM 99% | [11]; [18] 86% | [11]; at 50.0 µM 94.3% | [12]; at 33.0 µM 74% | [12]; at 100.0 µM 99% | [13]; [18] 96% | [13]; at 50.0 µM 90.2% | [14]; [18] 85% | [14]; at 50.0 µM 89% | [14]; at 100.0 µM 99% | [15]; at 100.0 µM 99% | [1]; at 100.0 µM 99% | [2]; at 100.0 µM 99% | [3]; [18] 91% | [3]; at 50.0 µM 91.2% | [4]; at 100.0 µM 98%
inactive: [16]; at 1.2 µM -3% | [16]; at 3.7 µM 2% | [16]; at 11.0 µM 2% | [16]; at 33.0 µM 38% | [6]; at 1.2 µM 3% | [6]; at 3.7 µM 8% | [6]; at 11.0 µM 29% | [6]; at 33.0 µM 59% | [7]; at 1.2 µM -4% | [7]; at 3.7 µM -3% | [7]; at 11.0 µM 4% | [7]; at 33.0 µM 59% | [8]; at 1.2 µM -2% | [8]; at 3.7 µM 0% | [8]; [17] 6% | [8]; at 11.0 µM 8% | [8]; at 33.0 µM 58% | [9]; at 1.2 µM -2% | [9]; at 3.7 µM -4% | [9]; [17] 10% | [9]; at 11.0 µM 4% | [9]; at 33.0 µM 47% | [10]; at 1.2 µM 3% | [10]; at 3.7 µM 7% | [10]; at 11.0 µM 13% | [10]; at 33.0 µM 51% | [11]; [17] 13% | [12]; at 1.2 µM 1% | [12]; at 3.7 µM -4% | [12]; at 11.0 µM 13% | [13]; [17] 5% | [14]; at 1.2 µM -4% | [14]; at 3.7 µM -6% | [14]; [17] 2% | [14]; at 11.0 µM 6% | [14]; at 33.0 µM 61% | [15]; at 1.2 µM -1% | [15]; at 3.7 µM 1% | [15]; at 11.0 µM 7% | [15]; at 33.0 µM 57% | [1]; at 1.2 µM -3% | [1]; at 3.7 µM -1% | [1]; at 11.0 µM 4% | [1]; at 33.0 µM 60% | [2]; at 1.2 µM -1% | [2]; at 3.7 µM -2% | [2]; at 11.0 µM 6% | [2]; at 33.0 µM 64% | [3]; [17] 4% | [4]; at 1.2 µM -2% | [4]; at 3.7 µM -2% | [4]; at 11.0 µM 2% | [4]; at 33.0 µM 58%
